Results published in publication PMC7862700, “An all-to-all approach to the identification of sequence-specific readers for epigenetic DNA modifications on cytosine”.

Legend:
Test in all cases: DAPPL (digital affinity profiling via proximity ligation, sequencing); 10 mM Tris-HCl pH 7.5, 50 mM NaCl, 1 mM DTT, 4% glycerol, room temperature, 30 min; GST-TFs on glutathione beads, 16-mer random dsDNA library, 0.1% formaldehyde crosslink after washing; high values mean tight binding
FEV = target: T1, FEV (Homo sapiens, UniProt Q99581 1-238); conditions: protein: recombinant; tags: N-terminal GST; dsDNA, one strand shown
T1 sequence: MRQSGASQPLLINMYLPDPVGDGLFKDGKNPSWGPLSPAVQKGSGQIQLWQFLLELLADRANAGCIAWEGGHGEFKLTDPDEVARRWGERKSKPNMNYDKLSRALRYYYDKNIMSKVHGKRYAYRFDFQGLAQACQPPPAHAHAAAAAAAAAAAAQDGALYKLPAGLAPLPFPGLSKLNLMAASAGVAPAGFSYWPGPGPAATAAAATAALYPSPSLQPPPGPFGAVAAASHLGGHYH
How it was run: (§1)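 Human transcription factors were made in yeast as GST fusions, captured on glutathione beads and barcoded with DNA. With a tag-only sample included, the pool was incubated with 200 nmole of a random double-stranded 16-mer DNA library in Tris/NaCl/DTT/glycerol buffer at room temperature for 30 min, then crosslinked with 0.1% formaldehyde after washing, ligated by proximity, amplified and sequenced. For binding signal, each hexamer's read frequency for a factor is divided by its frequency for the tag-only sample.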

ETV5 = ETV5 (Homo sapiens, UniProt P41161 1-510); conditions: protein: recombinant; tags: N-terminal GST; dsDNA, one strand shown
Chain of ETV5 (P41161 whole entry): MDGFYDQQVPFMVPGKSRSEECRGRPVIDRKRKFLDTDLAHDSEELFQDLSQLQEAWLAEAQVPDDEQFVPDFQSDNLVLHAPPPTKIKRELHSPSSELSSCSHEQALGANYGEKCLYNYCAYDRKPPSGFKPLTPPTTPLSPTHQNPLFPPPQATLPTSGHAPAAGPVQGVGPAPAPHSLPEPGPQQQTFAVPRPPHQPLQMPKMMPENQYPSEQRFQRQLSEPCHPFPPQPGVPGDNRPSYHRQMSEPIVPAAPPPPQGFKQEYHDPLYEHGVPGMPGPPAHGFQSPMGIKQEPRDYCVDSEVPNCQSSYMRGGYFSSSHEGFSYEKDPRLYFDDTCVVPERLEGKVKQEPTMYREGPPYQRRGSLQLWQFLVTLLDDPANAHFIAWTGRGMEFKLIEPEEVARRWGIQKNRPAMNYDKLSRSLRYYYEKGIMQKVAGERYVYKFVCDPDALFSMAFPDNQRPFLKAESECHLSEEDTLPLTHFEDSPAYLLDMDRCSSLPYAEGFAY
How it was run: as §1

HSF1 = HSF1 (Homo sapiens, UniProt Q00613 1-529); conditions: protein: recombinant; tags: N-terminal GST; chain copies: 3; dsDNA, one strand shown
Chain of HSF1 (Q00613 whole entry): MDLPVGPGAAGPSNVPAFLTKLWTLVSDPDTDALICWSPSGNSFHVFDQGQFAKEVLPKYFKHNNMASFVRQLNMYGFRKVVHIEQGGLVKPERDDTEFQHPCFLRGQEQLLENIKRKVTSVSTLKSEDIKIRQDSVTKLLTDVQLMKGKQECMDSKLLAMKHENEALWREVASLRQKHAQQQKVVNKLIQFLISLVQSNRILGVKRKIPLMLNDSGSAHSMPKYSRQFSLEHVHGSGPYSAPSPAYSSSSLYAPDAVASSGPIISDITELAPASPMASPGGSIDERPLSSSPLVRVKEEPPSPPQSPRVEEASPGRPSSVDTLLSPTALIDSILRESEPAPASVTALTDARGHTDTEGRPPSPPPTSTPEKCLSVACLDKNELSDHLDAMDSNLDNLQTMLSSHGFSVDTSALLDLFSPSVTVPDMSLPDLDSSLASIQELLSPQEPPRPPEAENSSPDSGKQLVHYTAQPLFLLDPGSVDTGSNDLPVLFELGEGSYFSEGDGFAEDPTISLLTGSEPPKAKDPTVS
How it was run: as §1

SPIC = target: T2, SPIC (Homo sapiens, UniProt Q8N5J4 1-248); conditions: protein: recombinant; tags: N-terminal GST; dsDNA, one strand shown
T2 sequence: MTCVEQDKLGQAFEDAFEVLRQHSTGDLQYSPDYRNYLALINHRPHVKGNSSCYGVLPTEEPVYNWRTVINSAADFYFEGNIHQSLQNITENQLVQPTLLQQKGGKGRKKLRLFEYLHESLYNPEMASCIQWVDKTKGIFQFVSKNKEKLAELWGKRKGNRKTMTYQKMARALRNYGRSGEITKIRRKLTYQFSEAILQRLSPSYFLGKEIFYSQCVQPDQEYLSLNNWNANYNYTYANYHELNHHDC
How it was run: as §1

ELF4 = ELF4 (Homo sapiens, UniProt Q99607 1-663); conditions: protein: recombinant; tags: N-terminal GST; dsDNA, one strand shown
Chain of ELF4 (Q99607 whole entry): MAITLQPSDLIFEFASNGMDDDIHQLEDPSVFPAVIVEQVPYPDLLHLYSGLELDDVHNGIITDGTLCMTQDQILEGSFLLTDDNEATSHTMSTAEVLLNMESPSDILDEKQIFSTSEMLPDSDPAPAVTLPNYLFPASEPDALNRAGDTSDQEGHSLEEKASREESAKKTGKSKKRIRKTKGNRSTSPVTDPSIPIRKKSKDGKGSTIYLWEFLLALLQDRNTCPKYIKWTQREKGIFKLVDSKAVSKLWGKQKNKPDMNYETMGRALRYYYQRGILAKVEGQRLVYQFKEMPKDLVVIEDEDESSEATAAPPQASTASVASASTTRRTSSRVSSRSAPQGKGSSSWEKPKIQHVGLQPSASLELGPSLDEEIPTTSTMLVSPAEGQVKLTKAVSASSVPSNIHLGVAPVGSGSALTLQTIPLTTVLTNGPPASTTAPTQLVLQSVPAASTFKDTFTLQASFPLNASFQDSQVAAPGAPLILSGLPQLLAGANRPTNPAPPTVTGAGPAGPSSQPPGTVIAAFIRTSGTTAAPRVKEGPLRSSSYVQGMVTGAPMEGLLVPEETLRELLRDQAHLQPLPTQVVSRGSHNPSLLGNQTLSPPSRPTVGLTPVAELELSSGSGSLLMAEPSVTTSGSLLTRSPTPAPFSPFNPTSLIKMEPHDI
How it was run: as §1

ELK4 = target: T3, ELK4 (Homo sapiens, UniProt P28324-2 1-405); conditions: protein: recombinant; tags: N-terminal GST; dsDNA, one strand shown
T3 sequence: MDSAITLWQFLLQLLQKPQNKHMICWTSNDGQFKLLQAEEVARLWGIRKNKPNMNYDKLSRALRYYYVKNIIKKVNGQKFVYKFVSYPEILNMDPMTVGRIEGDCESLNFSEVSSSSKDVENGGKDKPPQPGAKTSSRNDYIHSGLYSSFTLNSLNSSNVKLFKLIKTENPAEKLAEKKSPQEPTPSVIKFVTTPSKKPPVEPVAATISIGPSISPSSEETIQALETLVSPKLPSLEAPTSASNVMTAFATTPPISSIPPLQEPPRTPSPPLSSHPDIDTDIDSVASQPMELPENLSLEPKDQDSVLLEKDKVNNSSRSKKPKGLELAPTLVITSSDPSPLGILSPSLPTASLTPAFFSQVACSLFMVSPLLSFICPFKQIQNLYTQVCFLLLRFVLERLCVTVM
How it was run: as §1

ETV2 = target: T4, ETV2 (Homo sapiens, UniProt O00321 1-342); conditions: protein: recombinant; tags: N-terminal GST; dsDNA, one strand shown
T4 sequence: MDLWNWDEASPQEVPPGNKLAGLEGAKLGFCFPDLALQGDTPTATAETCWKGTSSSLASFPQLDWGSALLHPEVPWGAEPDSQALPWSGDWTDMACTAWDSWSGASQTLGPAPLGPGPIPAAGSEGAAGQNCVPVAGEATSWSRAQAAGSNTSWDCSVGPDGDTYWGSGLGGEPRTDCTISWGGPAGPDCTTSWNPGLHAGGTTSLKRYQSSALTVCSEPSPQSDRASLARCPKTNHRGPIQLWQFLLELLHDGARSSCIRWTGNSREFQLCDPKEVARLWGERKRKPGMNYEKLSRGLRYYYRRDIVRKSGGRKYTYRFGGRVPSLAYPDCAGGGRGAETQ
How it was run: as §1

ELF3 = target: T5, ELF3 (Homo sapiens, UniProt P78545 1-371); conditions: protein: recombinant; tags: N-terminal GST; dsDNA, one strand shown
T5 sequence: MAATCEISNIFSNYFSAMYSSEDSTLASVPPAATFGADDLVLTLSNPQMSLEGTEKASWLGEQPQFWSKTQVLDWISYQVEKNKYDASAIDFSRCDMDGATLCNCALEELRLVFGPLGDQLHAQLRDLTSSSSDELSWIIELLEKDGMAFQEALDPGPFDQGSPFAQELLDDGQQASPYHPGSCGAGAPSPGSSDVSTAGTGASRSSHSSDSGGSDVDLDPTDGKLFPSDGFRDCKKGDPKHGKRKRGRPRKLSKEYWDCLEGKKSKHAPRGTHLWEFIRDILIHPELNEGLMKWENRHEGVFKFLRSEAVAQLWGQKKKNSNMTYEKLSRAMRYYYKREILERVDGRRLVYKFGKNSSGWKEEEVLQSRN
How it was run: as §1

CRX = CRX (Homo sapiens, UniProt O43186 1-299); conditions: protein: recombinant; tags: N-terminal GST; dsDNA, one strand shown
Chain of CRX (O43186 whole entry): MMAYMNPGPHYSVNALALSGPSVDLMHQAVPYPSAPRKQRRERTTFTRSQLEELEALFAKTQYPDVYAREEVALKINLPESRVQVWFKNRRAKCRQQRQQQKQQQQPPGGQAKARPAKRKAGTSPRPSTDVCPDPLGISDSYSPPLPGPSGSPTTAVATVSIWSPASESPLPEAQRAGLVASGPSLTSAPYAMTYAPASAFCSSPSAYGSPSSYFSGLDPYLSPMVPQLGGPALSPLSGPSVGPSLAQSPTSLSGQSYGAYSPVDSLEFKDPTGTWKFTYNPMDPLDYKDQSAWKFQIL
How it was run: as §1

CCACTT was tested, and the binding signal (FEV) was 2.3 fold enrichment (6-mer frequency, TF over GST control), the binding signal (ETV5) was 1.99 fold enrichment (6-mer frequency, TF over GST control) and the binding signal (HSF1) was 1.25 fold enrichment (6-mer frequency, TF over GST control). For the same sequence, the binding signal (SPIC) was 1.63 fold enrichment (6-mer frequency, TF over GST control), the binding signal (ELF4) was 1.98 fold enrichment (6-mer frequency, TF over GST control) and the binding signal (ELK4) was 1.77 fold enrichment (6-mer frequency, TF over GST control). For the same sequence, the binding signal (ETV2) was 1.91 fold enrichment (6-mer frequency, TF over GST control), the binding signal (ELF3) was 1.59 fold enrichment (6-mer frequency, TF over GST control) and the binding signal (CRX) was 1.36 fold enrichment (6-mer frequency, TF over GST control).
